Compounds without any hit were thinned out: in the full panel of roughly 83,000, 20% have a hit.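 In brief: 96-well plates, 48 h treatment, single concentration, percent growth endpoint.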 A number with no mark means an inactive call. Calls of active or inactive are those of the source. Rule for the calls: active = growth percent below 10; inactive = the rest.
Each compound was assayed on HL-60(TB) leukemia (assay: NCI-60 one-dose screen, 48 h (100 = growth as untreated, 0 = no growth, -100 = all killed)). Details: 10 µM unless noted.
`COc1cc(/C=C/C(=O)c2ccc(NC(=O)CSc3nnc(-c4cc(-c5ccccc5)nc5ccccc45)n3-c3ccccc3)cc2)cc(OC)c1OC` showed a growth of 84.9%.
In the case of `CC(=O)c1c(O)c(C)c(O)c2c1OC1=CC(=O)C(C(C)=O)C(=O)C12C` (stereo unspecified), the growth was 45.4%.
In the case of `COc1ccc(C2CC(n3nnnc3-c3ccccc3)=NN2)cc1` (stereo unspecified), the growth was 4.11% (active).
`CC(C)(C)NCCC(O)c1cc(C(F)(F)F)nc2c(C(F)(F)F)cccc12` (stereo unspecified) was tested, and the growth was 73.5%.
`Cc1ccccc1-n1nnc(C(=O)Nc2ccc(-c3ccccc3)cn2)c1C` was tested, and the growth was 28.8% [50 µM].
`Cc1nc2c(nnn2-c2ccccc2)c2nc(-c3ccccc3)oc(=O)c12` showed a growth of 109%.
Work on `OC(c1cc(C(F)(F)F)nc2c(C(F)(F)F)cccc12)C1CCCCN1` (stereo unspecified) yielded a growth of 50.3%.
Work on `O=C(NCC(c1ccsc1)N1CCCCCC1)c1ccc(C(F)(F)F)cc1` (stereo unspecified) yielded a growth of 97.5%.
For `COc1cc(/C=C/C(=O)c2ccc(Cl)cc2)ccc1OS(=O)(=O)c1ccc(C)cc1`, the growth was 75.2%.
For `Cc1c(C)c2c(c(C)c1OCC(=O)O)CC[C@@](C)(CCC[C@@H](C)CCC[C@@H](C)CCCC(C)C)O2`, the growth was 1.94% [50 µM] (active).
In the case of `O=C([C@@H](COCc1ccccc1)N1C(=O)[C@@H](N2C(=O)OC[C@@H]2c2ccccc2)[C@H]1/C=C/c1ccccc1)N1CCC(CCN2CCCCC2)CC1`, the growth was 64.5%.
For `COc1ccc(/C=C2\Oc3cc(OCCCN4CCCC4)ccc3C2=O)cc1`, the growth was 94.7%.
For `COC(=O)[C@]12CC[C@@H](C)[C@H](C)[C@@H]1C1=CC[C@@H]3[C@@]4(C)C(C=O)=C[C@@](C)(COC(=O)c5ccco5)C4=CC[C@@]3(C)[C@]1(C)CC2`, the growth was -9.45% (active).
In the case of `O=S(=O)(Nc1cc(F)cc(Cl)c1)c1ccc(-c2cnc(C3CC3)o2)cc1`, the growth was 7.71% (active).
With `CCOC(=O)c1[nH]c(=O)c2c(C)nc(-c3ccccc3)cc2c1O` the growth was 111%.
`COc1cc2ncnc(Nc3ccc(OCc4cccc(F)c4)c(Cl)c3)c2cc1NC(=O)C1CCCC1` was tested, and the growth was 99%.
`COc1ccc(-c2nc3c(N)c(CO)c(C)nc3o2)cc1` was tested, and the growth was 98.3%.
For `Cc1nn(-c2ccc(-c3ccc(OC(F)(F)F)cc3)cc2)c2nc(-c3ccccc3)nc(N)c12`, the growth was 100%.
With `O=[N+]([O-])c1ccc(C(c2ccccc2)c2ccccc2)cc1` the growth was 79.3%.
With `O=c1c(CNc2ccc(S(=O)(=O)Nc3ncccn3)cc2)coc2ccccc12` the growth was 93.2%.
For `COc1cc2c(c(O)c1Br)C(=O)c1c(O)cc(C[C@H](C)O)cc1[C@H]2[C@H]1c2cc(C[C@H](C)O)cc(O)c2C(=O)c2c1cc(OC)c(Br)c2O`, the growth was -28% (active).
In the case of `COc1ccc(C(=O)/C(=N/Nc2ccccc2)c2ccc(OC)cc2)cc1`, the growth was 88.4%.
With `CCCCOc1ccc(/C=C2/SC(N3CCCC3)=NC2=O)cc1` the growth was 98%.
With `CC1=CN2C(=O)C3C4=C(CCCC4)SC3N=C2CN1c1c(C)cccc1C` (stereo unspecified) the growth was -9.4% (active).
With `C/C=C(/C)C(=O)O[C@@H]1CC(C)(C)CC2C34OC(=O)[C@@]21CC[C@@]3(C)[C@]1(C)CCC2C(C)(C)C(=O)CC[C@]2(C)C1C[C@@H]4O` (stereo partly specified) the growth was 6.92% (active).
`OC(CCN1CCCCC1)(c1ccccc1)c1ccccc1` gave a growth of 130%.
For `O=c1c2c3c(sc2n2c(CCl)nnc2n1Cc1ccccc1)CCCC3`, the growth was -59.8% (active).
For `Nc1nc(N)c2c(n1)NC(c1ccccc1)C1CCc3ccccc3C1=N2` (stereo unspecified), the growth was -11.2% (active).
Work on `O=C(NC(CSSCC(NC(=O)OCc1ccccc1)C(=O)O)C(=O)O)OCc1ccccc1` (stereo unspecified) yielded a growth of 14.3%.
`O=C(/C=C\c1cccc([N+](=O)[O-])c1)/C=C/c1cccc([N+](=O)[O-])c1` showed a growth of 123%.
`CC(C)CCN(CCC(C)C)CC(O)c1cc2c(c3ccccc13)CCCC2` (stereo unspecified) showed a growth of 78.6%.
With `Nc1ccc(-c2ccc(N)c(S(=O)(=O)O)c2)cc1S(=O)(=O)O` the growth was 91.4%.
With `CCOCC[P+](c1ccccc1)(c1ccccc1)c1ccccc1` the growth was 11.7%.
`C1CCCCNCCC1` gave a growth of 114%.
For `CC(C)(C)OC(=O)N1CCN(CCn2cc(C(F)(F)F)c3c(Cl)ncnc32)CC1`, the growth was 16.4%.
`C[C@@H]1N=C(c2ccc(Cl)cc2Cl)Nc2nc3ccccn3c2C1=O` was tested, and the growth was 0.461% (active).
